Source: PubChem (Broad Institute)
Hedgehog inh: blocks Sonic Hedgehog signaling; Shh-LIGHT2 Gli-luciferase reporter, 30 h; inhibition, % (test concentration not listed); 22,000 compounds, 2.1% hits; AID 2313;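 active = mean inhibition across valid replicates above about 65%, limit read from the data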;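 also: pathway switched on by Shh-conditioned medium diluted 1 in 25 in low serum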
MITF inh: MITF inhibition | TRPM1 promoter luciferase, luminescence, 24 h | inhibition, % (test concentration not listed) | 37,000 compounds, 0.28% hits; in the data active = inhibition above about 85%;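 also: human melanocyte line stably carrying TRPM1 promoter luciferase reporter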
NOMO-1 viab: STK33 inhibitor candidate reducing NOMO-1 cell viability | NOMO-1 AML viability, CellTiter-Glo luminescence, 72 h | inhibition, % (test concentration not listed) | 37,000 compounds, 7.5% hits | AID 2330; in the data active = inhibition above about 80%
PD-1 reverse act: reversal of PD-1 mediated T-cell inhibition | primary human CD4 T cells, PD-L1 beads, CellTiter-Glo 96 h | activation, % (test concentration not listed) | 29,000 tested, under 10 active; call rule not given here;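 also: 0% = median vehicle wells and 100% = positive control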
Numbers without * were called inactive. Only some compounds are listed: those with a hit (about 7.9% of all), similar ones and a draw of the others.

CN[C@@H]1C[C@@]2(C)O[C@@H]([C@@H]1OC)n1c3ccccc3c3c4c(c5c6ccccc6n2c5c31)C(=O)NC4 was read as Hedgehog inh 103*, MITF inh 101* and NOMO-1 viab 114*.
N[C@@H](Cc1ccc(N(CCCl)CCCl)cc1)C(=O)O was read as Hedgehog inh 23, MITF inh 13 and NOMO-1 viab 111*.
`CCC(C)(O)C(=O)O[C@H]1C(=O)O[C@@H]2C[C@H]3C(C)=CC(=O)[C@@H](O)[C@]3(C)[C@H]3[C@@]4(O)OC[C@]32[C@@H]1[C@@H](C)[C@H]4O` (some centres not stated) gave Hedgehog inh 67*, MITF inh 92*, NOMO-1 viab 124* and PD-1 reverse act -7.
For COc1ccc(CC2(CCc3ccncc3)C(=O)NC(=O)N(c3ccc(Cl)cc3)C2=O)cc1OC (configuration not stated) the results were MITF inh -6, NOMO-1 viab -28 and PD-1 reverse act -1.
For CC(O)CNCCNc1ccc([N+](=O)[O-])c2cccnc12 (configuration not stated) the results were MITF inh 31, NOMO-1 viab 13 and PD-1 reverse act -3.
`COc1cc2c(c(OC)c1OC)-c1cc3c(cc1[C@H](OC(C)=O)[C@H]1COC(=O)[C@@H]1C2)OCO3` gave Hedgehog inh 83*, MITF inh 26, NOMO-1 viab 107* and PD-1 reverse act -9.
Screening C/C=C\C(C)=C\[C@H](C)C(=O)C[C@H](O)CC1CC(=O)NC(=O)C1 returned Hedgehog inh 53, MITF inh 52, NOMO-1 viab 77 and PD-1 reverse act 0.
`OC[C@H]1O[C@@H](n2cnc3cc(Cl)c(Cl)cc32)C(O)[C@H]1O` (some centres not stated) gave Hedgehog inh 39, MITF inh -22, NOMO-1 viab 87* and PD-1 reverse act 4.
For O=C(Nc1ccc2c(C(F)(F)F)cc(=O)oc2c1)c1cc(Cl)cc(Cl)c1 the results were Hedgehog inh -23, MITF inh 8, NOMO-1 viab 122* and PD-1 reverse act 1.
COc1ccc2c(c1O)-c1c3c(cc4c1C(C2)N(C)CC4)OCO3 (configuration not stated) was read as Hedgehog inh 5.
For COC(=O)CC1=C(C(=O)OC)C2(C(=O)Nc3ccccc32)C(C(=O)OC)=C(N)O1 (configuration not stated) the results were Hedgehog inh -4, MITF inh 9, NOMO-1 viab 16 and PD-1 reverse act -1.
For C=CC1C[N+]2([O-])CCC1CC2C(O)c1ccnc2ccccc12 (configuration not stated) the results were Hedgehog inh -13.
For C=C(CO)C(=O)O[C@H]1CC(=C)[C@@H]2C[C@H](O)C(=C)[C@@H]2[C@H]2OC(=O)C(=C)[C@@H]21 the results were Hedgehog inh 90*, MITF inh -45, NOMO-1 viab 121* and PD-1 reverse act -4.
CO[C@H]1[C@H](O)[C@H](O[C@H]2CC[C@]3(C)C4CC[C@]5(C)[C@H](C6=CC(=O)OC6)CC[C@]5(O)C4CC[C@@H]3C2)O[C@@H](C)[C@@H]1O (some centres not stated) was read as Hedgehog inh -5, MITF inh 31, NOMO-1 viab 123* and PD-1 reverse act -35.
`C=CCN1C(=O)/C(=C/c2cc(C)n(-c3ccccn3)c2C)C(=O)NC1=S` gave Hedgehog inh -9, MITF inh -11, NOMO-1 viab 111* and PD-1 reverse act 0.
`CCc1ccc(CN2CCN(Cc3cccc(OC)c3)CC2)cc1` gave MITF inh 1, NOMO-1 viab 26 and PD-1 reverse act 0.
Screening CC[C@@]1(O)C(=O)OCc2c1cc1n(c2=O)Cc2cc3c(O)cccc3nc2-1 returned Hedgehog inh 68*, MITF inh 66 and NOMO-1 viab 119*.
For COc1ccc2c3c1O[C@H]1[C@@H](O)CC=C4[C@@H](C2)N(C)CC[C@]431 the results were Hedgehog inh -37, MITF inh -8 and NOMO-1 viab 13.
Screening N#CC(C#N)=Cc1ccc(O)cc1 returned Hedgehog inh 57, MITF inh -3, NOMO-1 viab 87* and PD-1 reverse act -2.
For C[C@H](N)C(=O)N[C@@H](C)C(=O)N[C@@H](Cc1ccccc1)C(=O)CCl the results were Hedgehog inh 12, MITF inh -18 and NOMO-1 viab 114*.
`CCN1C[C@@]2(COC)C3[C@@H](OC)[C@H]4[C@@H]1[C@@]3(C1C[C@]3(O)[C@H](OC(=O)c5ccccc5)C1[C@]4(OC(C)=O)[C@@H](O)[C@H]3OC)[C@@H](OC)C[C@H]2O` (some centres not stated) gave Hedgehog inh 48, MITF inh -1, NOMO-1 viab 56 and PD-1 reverse act 1.
CC(=O)O[C@@H](c1nc2ccccc2c(=O)n1[C@@H]1C[C@@]2(OC1=O)c1ccccc1N1C(=O)[C@H](C)N(O)[C@@H]12)C(C)C was read as Hedgehog inh 14, MITF inh 15, NOMO-1 viab 84* and PD-1 reverse act -1.
